# Measurements published in PubChem BioAssay.
# Where “and” joins values, the source holds several entries; their conditions need not be identical. Equal values may be shown once. Calls of active or inactive are those of the source. Cut-off read from the data, not from the text of the source, unless noted: active = inhibition above about 80%; inactive = the rest.
# Key:
# [1] = growth inhibition of BT084 medulloblastoma cells, cell-based, ICGC_MB145, cisplatin and BGB IC40 combos (AID 1671461); details: drug combinations, stronger effect = higher value;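 note: cells exposed to drugs for 96 hours; 0% = vehicle DMSO and 100% = high DMSO full killing control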
# [2] = growth inhibition of RCMB18 medulloblastoma cells, cell-based, cisplatin and BGB IC40 combos (AID 1671462); details: stronger effect = higher value;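 note: cells exposed to compound for four days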
# [3] = growth inhibition of CRL1545 osteosarcoma cells, cell-based, cisplatin and BGB IC20 combos (AID 1671464); details: stronger effect = higher value;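 note: cells exposed to compound for 96 hours before readout; 0% = vehicle DMSO and 100% = high DMSO killing control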
# [4] = sensitizers of A549 cells to miR-34 induction, primary screen, imaging, A549 dox-inducible miR-34, nuclei and caspase counts (AID 1347080;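 active = compounds whose cell count with miR-34 switched on is under 0.7 times the count with it off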); details: A549 miR-34 inducible, Hoechst nuclei count, 48 h
# [5] = survival rescue of mitochondrial mutant cells in low glucose, primary screen, MELAS cybrids, Rieske KO mouse fibroblasts, CellTiter-Glo (AID 1508586;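 active = mean z-score across replicates of 1.96 or higher in either the MELAS or the Rieske mutant cell line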;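 note: z relative to plate mean and SD of compound and empty wells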)
# [6] = LFS_MB_P medulloblastoma growth inhibition, cell-based, chromothripsis tumors, cisplatin or BGB combos (AID 1671449); details: LFS_MB_P medulloblastoma cells;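 note: cells exposed for 96 hours; 0% = vehicle DMSO and 100% = killing by high DMSO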
# [7] = HDN33 neuroblastoma growth inhibition, cell-based, chromothripsis tumors, cisplatin or BGB combos (AID 1671450); details: HDN33 neuroblastoma cells, stronger effect = higher value;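 note: cells exposed to compound for four days; 0% = vehicle DMSO and 100% = cell killing by high DMSO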
# [8] = ICB984 medulloblastoma cell growth inhibition, synergistic combos for chromothripsis tumors, cisplatin or BGB combos (AID 1671451; call rule not given here;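 note: cells exposed for 96 hours before readout; 0% = vehicle DMSO and 100% = killing by high DMSO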); details: ICB984 medulloblastoma cells, drug combinations, stronger effect = higher value
# [9] = LFS_MB_1R medulloblastoma cell growth inhibition, synergistic combos for chromothripsis tumors, cisplatin or BGB combos (AID 1671452); details: LFS_MB_1R medulloblastoma cells, stronger effect = higher value;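 note: cells exposed for 96 hours before readout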
# [10] = HTB85 osteosarcoma cell growth inhibition, synergistic combos for chromothripsis tumors, BGB or cisplatin IC20 combos (AID 1671453); details: HTB85 osteosarcoma cells, drug combinations, stronger effect = higher value;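 note: cells exposed for 96 hours before readout; 0% = vehicle DMSO and 100% = high DMSO killing control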
# [11] = CRL2098 osteosarcoma cell growth inhibition, synergistic combos for chromothripsis tumors, BGB or cisplatin IC20 combos (AID 1671454); details: CRL2098 osteosarcoma cells, drug combinations, stronger effect = higher value;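 note: cells exposed for 96 h before readout; 0% = vehicle DMSO and 100% = killing by high DMSO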
# [12] = HD-MB03 medulloblastoma cell growth inhibition, synergistic combos for chromothripsis tumors, BGB or cisplatin IC20 combos (AID 1671455; in the data active = inhibition above about 83%;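 note: 0% = vehicle DMSO and 100% = high DMSO as cytotoxic control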); details: HD-MB03 medulloblastoma cells, stronger effect = higher value
# [13] = UWB1.289 ovarian carcinoma cell growth inhibition, synergistic combos for chromothripsis tumors, BGB or cisplatin combos (AID 1671456); details: UWB1.289 ovarian carcinoma cells, stronger effect = higher value;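 note: cells exposed to compound for four days; 0% = vehicle DMSO and 100% = killing by high DMSO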
# [14] = LFS_MB_2R medulloblastoma cell growth inhibition, synergistic combos for chromothripsis tumors, cisplatin combos (AID 1671457); details: LFS_MB_2R medulloblastoma cells, stronger effect = higher value;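 note: cells exposed to compound for four days before readout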
# [15] = MDA-MB-436 breast carcinoma cell growth inhibition, synergistic combos for chromothripsis tumors, BGB or cisplatin combos (AID 1671458; call rule not given here;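 note: cells exposed for 96 hours; 0% = vehicle DMSO and 100% = killing by high DMSO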); details: MDA-MB-436 breast carcinoma growth inhibition, drug combinations, stronger effect = higher value
# [16] = UWB1.289_BRCA1 ovarian cancer growth, cell-based, BGB or cisplatin combinations (AID 1671459); details: UWB1.289 BRCA1 ovarian carcinoma, drug combinations, stronger effect = higher value
# [17] = human astrocyte viability loss, single and combined drugs, cytotoxicity control for chromothriptic childhood tumor combination screen, cell-based, BGB or cisplatin IC20 combos (AID 1671460); details: Human astrocytes, drug combinations, stronger effect = higher value;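 note: cells exposed to compounds for 96 hours before viability readout; 0% = vehicle and 100% = killing control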
# [18] = cisplatin combination, at 0.5 µM
# [19] = measured here: BGB IC40 combination 0.05 uM, at 0.05 µM
# [20] = measured here: BGB IC40 combination, at 0.05 µM
# [21] = measured here: combination with cisplatin, at 0.5 µM
# [22] = measured here: with BGB IC20 combination, at 0.5 µM
# [23] = measured here: with cisplatin IC20 combination, at 0.5 µM
# [24] = measured here: combination with BGB IC40, at 0.05 µM
# [25] = measured here: combination with cisplatin, at 5 µM
smiles,measurement,setting,value
NC(=S)NN=Cc1ncccc1N,inhibition,[1]; [18],-29.3%
same,inhibition,"[1]; cisplatin combination, at 5 µM",-3.12%
same,inhibition,[1]; [19],-31.2%
same,inhibition,"[1]; single agent, at 5 µM",-27%
same,inhibition,[2]; at 0.5 µM,-9.8% (inactive)
same,inhibition,"[2]; cisplatin combo, at 5 µM",15.6%
same,inhibition,[2]; [20],-6.51%
same,inhibition,[2]; [21],3.15%
same,inhibition,"[2]; single agent, at 5 µM",-34.2%
same,inhibition,[3]; at 0.5 µM,10.3% (inactive)
same,inhibition,[3]; [22],-9.01%
same,inhibition,[3]; [23],19.9%
same,inhibition,"[3]; single agent, at 0.05 µM",29.3%
same,inhibition,"[3]; single agent, at 5 µM",63.9%
CC(Oc1cc(-c2cnn(C3CCNCC3)c2)cnc1N)c1c(Cl)ccc(F)c1Cl (stereo not drawn),fold change,"[4]; stronger effect = lower value, cell number ratio, induced over uninduced",0.89 (inactive) and 0.888 (inactive)
same,fold change,[4]; measured here: relative caspase fold change +Dox/-Dox,0.695 and 1.44
same,cell count,"[4]; measured here: total cells with miR-34 induction, stronger effect = lower value",6060 and 1510
same,cell count,[4]; measured here: total cells without miR-34 induction,6810 and 1700
same,z-score,"[5]; MELAS cybrid survival, CellTiter-Glo 48 h, stronger effect = higher value",-0.618 (inactive) and 0.388 (inactive)
same,z-score,"[5]; Rieske KO mouse fibroblast survival, CellTiter-Glo 72 h",-0.613 and -1.18
same,inhibition,"[6]; at 0.5 µM, stronger effect = higher value",-14.5% (inactive)
same,inhibition,"[6]; measured here: combination with BGB IC20, at 0.005 µM",-15.8%
same,inhibition,"[6]; measured here: combination with BGB IC40, at 0.005 µM",-3.96%
same,inhibition,[6]; [24],-10.8%
same,inhibition,"[6]; measured here: combination with cisplatin, at 0.5 µM, stronger effect = higher value",-18.2%
same,inhibition,"[6]; measured here: combination with cisplatin, at 5 µM, stronger effect = higher value",-60.7%
same,inhibition,"[7]; BGB combo, at 5 µM",54.9%
same,inhibition,[7]; at 0.5 µM,3.71% (inactive)
same,inhibition,"[7]; cisplatin combo, at 5 µM",68.7%
same,inhibition,[7]; [22],-2.84%
same,inhibition,[7]; [23],14.2%
same,inhibition,"[7]; single agent, at 5 µM",74.1%
same,inhibition,"[8]; BGB IC20 combo, at 0.005 µM",9.17%
same,inhibition,"[8]; BGB IC40 combo, at 0.005 µM",-17.8%
same,inhibition,"[8]; BGB IC40 combo, at 0.05 µM",44.6%
same,inhibition,[8]; at 0.5 µM,-13.1% (inactive)
same,inhibition,"[8]; cisplatin combo, at 0.05 µM",42.6%
same,inhibition,"[8]; cisplatin combo, at 0.5 µM",-13.5%
same,inhibition,"[8]; cisplatin combo, at 5 µM",-41.4%
same,inhibition,"[8]; measured here: 5 uM single agent, at 5 µM",-10.6%
same,inhibition,[9]; at 0.5 µM,-9.48% (inactive)
same,inhibition,[9]; [24],5.36%
same,inhibition,[9]; [21],-34%
same,inhibition,[9]; [25],26.2%
same,inhibition,[10]; at 0.5 µM,2.72% (inactive)
same,inhibition,"[10]; measured here: with BGB IC20, at 0.5 µM",0.991%
same,inhibition,"[10]; measured here: with BGB IC20, at 5 µM",44.7%
same,inhibition,"[10]; measured here: with cisplatin IC20, at 0.5 µM",4.34%
same,inhibition,"[10]; measured here: with cisplatin IC20, at 5 µM",12.6%
same,inhibition,"[10]; single agent, at 5 µM",47.7%
same,inhibition,[11]; at 0.5 µM,-32.5% (inactive)
same,inhibition,"[11]; measured here: combination with BGB at IC20, at 0.5 µM",-20.2%
same,inhibition,"[11]; measured here: combination with cisplatin at IC20, at 0.5 µM",-64.1%
same,inhibition,[12]; at 0.5 µM,3.43% (inactive)
same,inhibition,"[12]; measured here: combo with BGB at IC20, at 0.5 µM",-2.99%
same,inhibition,"[12]; measured here: combo with cisplatin at IC20, at 0.5 µM",13.3%
same,inhibition,[13]; at 0.5 µM,11.5% (inactive)
same,inhibition,"[13]; measured here: inhibition with BGB combination, at 0.05 µM",17.9%
same,inhibition,"[13]; measured here: inhibition with cisplatin combination, at 0.05 µM",12.8%
same,inhibition,[14]; at 0.5 µM,-6.87% (inactive)
same,inhibition,[14]; [21],-10.6%
same,inhibition,[14]; [25],26.8%
same,inhibition,[15]; at 0.5 µM,2.15% (inactive)
same,inhibition,"[15]; measured here: BGB combination, at 0.5 µM",0.074%
same,inhibition,"[15]; measured here: BGB combination, at 5 µM",18.2%
same,inhibition,"[15]; measured here: cisplatin combination, at 0.5 µM",3.61%
same,inhibition,"[15]; measured here: cisplatin combination, at 5 µM",29.4%
same,inhibition,"[16]; BGB combination, concentration series, at 5 µM",53.7%
same,inhibition,[16]; at 0.5 µM,8.71% (inactive)
same,inhibition,"[16]; cisplatin combination, concentration series, at 5 µM",38.8%
same,inhibition,[17]; at 0.5 µM,-2.23% (inactive)
same,inhibition,"[17]; measured here: combo with BGB IC20, at 0.5 µM",-5.88%
same,inhibition,"[17]; measured here: combo with cisplatin IC20, at 0.5 µM",-4.28%
same,inhibition,[1]; at 0.5 µM,5.1% (inactive)
same,inhibition,[1]; [18],-5.89%
same,inhibition,"[1]; cisplatin combination, at 5 µM",96.5%
same,inhibition,[1]; [19],-35.9%
same,inhibition,"[1]; single agent, at 5 µM",55.8%
same,inhibition,[2]; at 0.5 µM,16.2% (inactive)
same,inhibition,"[2]; cisplatin combo, at 5 µM",34.5%
same,inhibition,[2]; [20],5.63%
same,inhibition,[2]; [21],33%
same,inhibition,"[2]; single agent, at 5 µM",51.6%
same,inhibition,[3]; at 0.5 µM,-10% (inactive)
same,inhibition,[3]; [22],-14.1%
same,inhibition,[3]; [23],-9.79%
same,inhibition,"[3]; single agent, at 0.05 µM",7.84%
same,inhibition,"[3]; single agent, at 5 µM",64%
